Screens (PubChem)
CHRM1 antagonist: blocks human M1 muscarinic receptor | inhibition, % at 3 µM | 360,000 compounds, 1.3% hits | CHO-K1 hM1, Fluo-8 calcium fluorescence, ACh EC80 antagonist | AID 588852 | P11229;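 active means percent inhibition above its own plate's cutoff, namely the mean of that plate's compound wells plus 3 SD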;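 further: peak over basal fluorescence ratio during 140 s after agonist addition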
Target sequence (P11229 whole entry, looked up): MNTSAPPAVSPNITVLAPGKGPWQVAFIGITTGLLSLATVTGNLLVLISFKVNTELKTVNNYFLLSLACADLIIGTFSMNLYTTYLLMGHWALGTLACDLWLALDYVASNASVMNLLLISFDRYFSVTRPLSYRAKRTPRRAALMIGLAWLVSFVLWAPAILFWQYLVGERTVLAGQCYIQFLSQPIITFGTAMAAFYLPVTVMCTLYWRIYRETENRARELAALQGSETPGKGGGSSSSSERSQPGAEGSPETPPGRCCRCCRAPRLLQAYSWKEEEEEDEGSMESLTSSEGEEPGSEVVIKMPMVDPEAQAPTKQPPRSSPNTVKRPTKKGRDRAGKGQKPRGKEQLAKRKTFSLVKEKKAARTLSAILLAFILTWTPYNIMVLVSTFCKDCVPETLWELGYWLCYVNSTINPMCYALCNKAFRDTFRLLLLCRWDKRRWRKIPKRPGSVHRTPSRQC
SKN-1 block: inhibitors of C. elegans SKN-1; 360,000 compounds, 0.49% hits; C. elegans VP596 Pgst-4::GFP/RFP ratio, acrylamide-induced, 24 h; inhibition, % at 21.8 µM;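 active means interference check ratio from 0.5 to 1.5 plus GFP to RFP signal ratio inhibition reaching or exceeding a fixed threshold, cut at about 30% in these data, passing the limit was not always enough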
M1 ag: human M1 muscarinic receptor agonism. AID 588814. CHO-K1 hM1, Fluo-8 calcium fluorescence, agonist mode; 0% DMSO, 100% acetylcholine EC100. activation, % at 3 µM. 360,000 compounds, 0.33% hits;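 active means activation above the run's mean compound activation plus 3 SD, cut at about 16% in these data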;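 further: peak over basal fluorescence ratio within a 140 s kinetic read after compound addition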
ATG4B inhibitor: ATG4B (human) cysteine protease inhibition. ATG4B cleavage of LC3-PLA2, NBD-HPC fluorescence, 1 h. 340,000 compounds, 0.51% hits. inhibition, % at 8.33 µM. AID 504462; in the data active means inhibition above about 40%
Myeloid diff MLP: myeloid differentiation induction | ER-HoxA9 myeloid progenitors, lysozyme-GFP differentiation, flow cytometry | calls only at 10 µM | 360,000 compounds, 1% hits;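 active means normalized GFP-positive differentiation at or above the plate's own cutoff, the solvent-only control mean plus 3 SD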;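 further: cells exposed to compound for four days before flow analysis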
M1 PAM: potentiates human M1 receptor response to acetylcholine. CHO-K1 hM1, Fluo-8 calcium fluorescence, ACh EC20; 0% = ACh EC20, 100% = maximal ACh. activation, % at 3 µM. 360,000 compounds, 0.088% hits; in the data active means activation above about 19%, passing the limit was not always enough
ATG4B conf: ATG4B (human) inhibition, single-dose confirmed. shares compounds with ATG4B inhibitor. ATG4B protease fluorescent substrate cleavage assay. inhibition, % at 8.33 µM. 320 compounds, 92% hits. AID 504757; in the data active means inhibition above about 39%
PLA2 ctr: inhibits human PLA2, flagging false ATG4B inhibitors | shares compounds with ATG4B inhibitor | purified PLA2, NBD-C6-HPC fluorescence, 45 min | inhibition, % at 8.33 µM | 1,600 compounds, 66% hits | AID 588402; in the data active means inhibition above about 50%
Target sequence (P04054 whole entry, looked up): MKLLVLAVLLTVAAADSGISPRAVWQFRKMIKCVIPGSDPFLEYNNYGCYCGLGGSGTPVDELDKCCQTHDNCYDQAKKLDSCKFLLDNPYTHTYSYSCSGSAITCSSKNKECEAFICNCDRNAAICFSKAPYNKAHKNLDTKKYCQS
Large screens that a line does not name were inactive (follow-up assays come after a bar, where shown). A selection: hits, their analogues and other compounds. The true share with any hit is near 3.5%.

O=C(O)CN1C(=O)/C(=C\c2cc(Br)ccc2OCc2ccccc2Cl)SC1=S	ATG4B inhibitor 49.8 | PLA2 ctr 81.1
CC(C)(C)n1ncc2c(=O)n(Cc3ccccc3Br)cnc21	ATG4B inhibitor 41 | ATG4B conf 69 | PLA2 ctr inactive
COc1ccc(S(=O)(=O)N2C3CCC2CC(NC(=O)NC2CCCCC2)C3)cc1 (centres undefined)	none
Cc1ccc(S(=O)(=O)Nc2ccccc2C=Nc2cccc(C)c2C)cc1	ATG4B inhibitor 57 | PLA2 ctr 61
COc1ccc(-c2csc(C(C)(O)c3cccc(F)c3)n2)cn1 (centres undefined)	none (no result: ATG4B inhibitor)
S=C(NCc1ccccc1)Nc1ccc(Oc2ccccc2)cc1	ATG4B inhibitor 57 | PLA2 ctr 67
CC(C)Cc1ccc(CN2CCCC(NC(=O)c3ccnn3C)C2)cc1 (centres undefined)	ATG4B inhibitor 42 | PLA2 ctr inactive
CCOc1ccccc1NC(=O)CSc1nnc(-c2ccncc2)o1	none
CC(=O)N1c2ccc(S(=O)(=O)N3CCC(C(=O)N4CC(C)CC(C)C4)CC3)cc2CC1C (centres undefined)	none
CCOC(=O)C1Nc2ccc(Br)cc2C2C=CCC12 (centres undefined)	none
Cc1cccc2c1N(CCOc1ccc(C(C)(C)C)cc1)C(=O)C2=O	M1 ag 21, ATG4B inhibitor 57, Myeloid diff MLP inconclusive | ATG4B conf 52 | PLA2 ctr inactive
Fc1ccc(CNC(=S)Nc2cccc(Cl)c2)cc1	ATG4B inhibitor 60.9 | PLA2 ctr 67.4
COc1ccc2c(c1)C(c1ccc(C)o1)=NNC(c1ccccc1)=N2	ATG4B inhibitor 42 | ATG4B conf 69 | PLA2 ctr inactive
CCCCn1c(=O)c2ccccc2c2ccccc2c1=O	ATG4B inhibitor 63.9 | PLA2 ctr 75.0
OC(COc1ccccc1)CN1CCN(C(c2ccccc2)c2ccccc2)CC1 (centres undefined)	none
CSc1ccccc1NC(=O)CN(C)Cc1c(O)ccc2ccccc12	none
CCN(CC)c1ccc(N2C(=O)CSC2=S)cc1	ATG4B inhibitor 66.1 | PLA2 ctr 63.3
N#Cc1c(NC(=O)C2CC(c3ccccc3Cl)=NO2)sc2c1CCC2 (centres undefined)	ATG4B inhibitor 51 | ATG4B conf 63 | PLA2 ctr inactive
COc1c(C)cc(Br)cc1C(=O)Nc1ccc(C)cc1[N+](=O)[O-]	ATG4B inhibitor 42.0 | PLA2 ctr inactive
COc1ccc(-c2noc(N3CCC(C(=O)Nc4ccc(F)cc4)CC3)n2)cc1	none
CC(C)(C)OC(=O)N1CCN(c2ccc(NC(=O)c3ccco3)cc2)CC1	none (no result: Myeloid diff MLP)
NC(=O)c1ccc(CSc2nc3ccccc3s2)cc1	ATG4B inhibitor 51 (no result: Myeloid diff MLP) | PLA2 ctr 59
CCCc1ccc(C(C)NC(=S)NCc2ccc(F)cc2)cc1 (centres undefined)	CHRM1 antagonist 44.5, ATG4B inhibitor 59.0, Myeloid diff MLP inconclusive | PLA2 ctr 70.2
CN(CC(=O)Nc1ccc(C#N)cc1)CC(=O)Nc1ccc(N2CCOCC2)cc1	ATG4B inhibitor 41 | PLA2 ctr inactive
CC1=CC2C(C3C=CC2(C)C(=O)C3(C)O)C(C)(O)C1=O (centres undefined)	none
CCC(C)CN1C(=O)CSCC1(C)C(=O)Nc1c(C)cccc1C (centres undefined)	none (no result: CHRM1 antagonist, M1 ag, ATG4B inhibitor, M1 PAM)
O=C(CNS(=O)(=O)c1ccc(Br)s1)N1CCCC1	none
CCCNC(=O)[C@@H]1CCCN1C(=O)C1CCN(S(=O)(=O)c2ccc(C)cc2)CC1	none
Cn1c(=O)[nH]c2c(c1=O)CCO2	none
COc1ccc(C(C(=O)NC(C)(C)C)N(C(=O)CCC(=O)Nc2cc(C)on2)c2ccccc2F)cc1 (centres undefined)	none
Cc1ccc(OCC(=O)Nc2ccc3c(c2)OCO3)c([N+](=O)[O-])n1	none
NC(=O)c1nsc(C(=O)N(Cc2ccco2)C(C(=O)NCc2ccc(F)cc2)c2ccc(O)cc2)c1N (centres undefined)	none
C/C=C/c1ccc(OCCOc2cc(C=O)ccc2OC)c(OC)c1	ATG4B inhibitor 47 | PLA2 ctr inactive
O=C(OCC12CC3CC(CC(C3)C1)C2)c1ccc(NCc2cc(O)ccc2O)cc1	Myeloid diff MLP inconclusive
CC1CC1c1ccc(/C=C(\C#N)C(=O)Nc2ccccc2Cl)o1 (centres undefined)	ATG4B inhibitor 41 | PLA2 ctr 51
NC1=NC(=Nc2cccc(S(N)(=O)=O)c2)c2ccccc21	none
COc1ccc(OC)c(NC(=O)CCN2CCN(CCO)CC2)c1	none
Cc1cc(C)cc(N2C(=O)CN(Cc3sccc3C)C2=S)c1	ATG4B inhibitor 94 | PLA2 ctr 94
COc1cc(NC(=O)CCS(=O)(=O)c2ccc3c(c2)oc(=O)n3C)cc(OC)c1OC	none
S=C(NCCc1ccccc1)NCc1cccc(Cl)c1	ATG4B inhibitor 84.2 | PLA2 ctr 90.1
CCOc1ccc(OCC)c(NC(=O)C2CCN(S(=O)(=O)c3cnc[nH]3)CC2)c1	none
S=C(NCCC(c1ccccc1)c1ccccc1)Nc1cccc(Cl)c1	ATG4B inhibitor 46 | PLA2 ctr 70
Cc1ccccc1CNC(=O)c1ccc(CSCc2ccccc2)cc1	ATG4B inhibitor 48.9 | PLA2 ctr 67.7
CN(Cc1ccccc1)C(=O)COC(=O)c1cc(S(=O)(=O)N(C)C)ccc1N1CCCC1	none
CCN(CC)CCCNC(=O)CC1Oc2ccc(C)cc2NC1=O (centres undefined)	none
COC(=O)CSc1nc(C)cc(C)c1C#N	none
CSc1ncccc1C(=O)NCC(c1cccs1)N1CCOCC1 (centres undefined)	none
Cc1ccc(C)n1NC(=O)c1ccccc1	none
O=C(CN(c1cccc(C(F)(F)F)c1)S(=O)(=O)c1ccc(Cl)c([N+](=O)[O-])c1)NCc1ccccc1Cl	ATG4B inhibitor 54.2 | PLA2 ctr 52.7
COc1ccccc1NS(=O)(=O)c1cccc(N=C2N=C(N)c3ccccc32)c1	ATG4B inhibitor 54 | PLA2 ctr 57
O=C(OC1CCc2ccccc2C1=O)c1ccccc1O (centres undefined)	ATG4B inhibitor 77 | PLA2 ctr 79
